Results taken from the supplement of paper PMC3334620.
The full ranking holds about 33,000 sequences; the median of “E-score (-0.5 to 0.5)” is about -0.041, and the highest 2% start at about 0.37. This excerpt belongs to a sample that is enriched for the highest values.

molecular target: T1, Ecm22 (UniProt Q05958); assay: PBM E-score (8-mer binding enrichment) (E-score (-0.5 to 0.5)); higher = stronger / more preferred TF binding; details: protein concentration: 200 nM; construct: GST-full length
T1 sequence: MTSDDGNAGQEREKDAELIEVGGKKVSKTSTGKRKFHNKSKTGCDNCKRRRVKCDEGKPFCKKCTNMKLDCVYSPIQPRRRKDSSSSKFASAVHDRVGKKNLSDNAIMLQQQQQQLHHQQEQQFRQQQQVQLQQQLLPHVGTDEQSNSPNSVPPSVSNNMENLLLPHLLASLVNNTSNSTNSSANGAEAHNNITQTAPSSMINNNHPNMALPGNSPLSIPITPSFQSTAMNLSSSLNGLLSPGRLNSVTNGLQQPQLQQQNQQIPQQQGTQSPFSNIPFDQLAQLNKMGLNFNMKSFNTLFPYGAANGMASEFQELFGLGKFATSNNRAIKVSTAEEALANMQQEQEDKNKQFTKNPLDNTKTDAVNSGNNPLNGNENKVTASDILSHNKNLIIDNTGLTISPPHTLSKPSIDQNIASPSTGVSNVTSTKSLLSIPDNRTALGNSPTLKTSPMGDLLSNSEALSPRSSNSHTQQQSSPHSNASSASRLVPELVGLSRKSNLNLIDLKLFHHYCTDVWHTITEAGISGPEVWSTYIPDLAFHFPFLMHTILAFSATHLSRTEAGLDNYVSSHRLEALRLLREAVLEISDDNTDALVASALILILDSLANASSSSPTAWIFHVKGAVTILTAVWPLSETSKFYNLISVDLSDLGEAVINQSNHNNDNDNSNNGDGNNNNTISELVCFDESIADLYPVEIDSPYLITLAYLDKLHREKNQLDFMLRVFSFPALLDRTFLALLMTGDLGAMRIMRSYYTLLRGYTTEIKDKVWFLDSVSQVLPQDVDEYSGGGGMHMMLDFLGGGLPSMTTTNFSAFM
Method in brief: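 Yeast transcription factors carrying a GST tag, as full-length proteins or DNA-binding domains, were produced by PURExpress in vitro transcription/translation. About 100-200 nM protein was applied to universal all-10-mer Agilent arrays, double-stranded by primer extension on fresh or once-stripped slides. Bound protein was detected with fluorescent anti-GST, and scans were normalised with masliner. The Universal PBM Analysis Suite gave each ungapped eight-base word, pooled with its reverse complement, an E-score, a modified Wilcoxon-Mann-Whitney statistic.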

Sequence	PBM E-score
CAAACGAC	0.442
AGTCGTTG	0.184
GTAACCGA	0.332
CCCTCGTC	0.119
CTACGGAA	0.0649
AACATCCG	0.158
CAGTACGG	0.27
CGTAAAAG	0.367
GACGATGA	-0.0197
ATGAGGTG	-0.127
ATCTGCGG	-0.00985
AACCTTTC	-0.0282
CCCCGAAC	-0.0375
GCTTCCCC	-0.098
CGGAAACG	0.269
GTTCGTGA	0.141
TCGAGCGA	0.0676
GTTAACGA	0.408
GGTTACCA	0.0711
TAGTACGA	0.443
TAACGACA	0.352
TAGTACAA	0.0161
CTGTACGC	0.314
CGGCCATC	-0.22
ATGGTCTG	-0.0872

Sequence	PBM E-score
ATTTGCGG	0.0753
AACGAATA	0.371
ATGGGCCC	-0.157
CGGTATAA	0.161
AATTACGA	0.361
ATTACGTG	-0.0556
TATATCGA	0.131
ACGAGGTG	0.397
GAGAGGGA	-0.212
AGCAACGA	0.407
CACGAGAA	0.143
ATTCGTCC	0.0925
CATACGAC	0.451
GGCCGTAC	0.419
TCAACGAA	0.187
TCACGACA	0.00255
ACGACGAG	0.38
AACGATTC	0.377
CCCGGGAA	-0.0348
ATGGAACA	-0.322
CAACGATG	0.207
TTACGAAA	0.403
GTTTCCTA	0.0344
AGTACAAG	0.0646
CCGGAGGA	-0.171

Sequence	PBM E-score
CTCGTATC	0.478
CGTAAAAC	0.367
ACATACGA	0.466
CGCGCAAA	0.188
ACGAACAC	0.318
GAGTACGC	-0.0338
AACGAATC	0.387
ATGAACGA	0.453
CGCGGTAA	0.191
CAGAGTCA	-0.226
GACGTACA	0.211
GTTGAAAC	0.0017
CGCGTAAG	0.165
CGTGCGCA	-0.0738
AATCGTGC	0.221
ACCGAAAG	0.0863
AACGAATG	0.429
CGCCCGAA	0.0388
ATTGTACC	0.00485
CCACGAGA	-0.117
GAGAACGA	0.422
GCCCGCAC	-0.0245
CTCCACAG	-0.248
TCTATGCA	-0.148
TCGCACCA	0.324

Sequence	PBM E-score
CACGAGAG	0.0712
TAGGGAAA	-0.0897
CAACGACA	0.346
AACACAAT	-0.00044
AGTGGGCG	-0.167
AAATACGT	0.0932
CCTCGTCG	0.218
CTACGAGA	0.385
CGTTCGTC	0.314
AACGACAA	0.41
CGGATCGA	0.219
ACGAAACG	0.411
GACGCAAA	0.114
AGCGTATG	0.136
CCGTACAC	0.33
CCGGATAA	0.0584
TTACGCAA	0.115
CCGACCGA	0.203
CGGCGCAG	-0.0964
AGTACCTC	-0.19
CCCGTTGC	0.111
TCGCCCGA	-0.102
GTTTAGTA	0.271
AGTATGGC	-0.0838
GGCCGTAA	0.244

Sequence	PBM E-score
ACAACGAA	0.257
ATCGATTG	0.0987
CGTTCAAG	0.335
ACAGCCCT	-0.279
ATAGGATC	-0.135
CGCCGTAG	0.119
CTTCGTGC	0.0216
CTCGTAGC	0.449
AGTTTATA	0.15
ACGGCGAG	0.214
CCGTTCCG	0.441
CCTTTTCC	0.055
GGTTCCAC	-0.237
ATACGAAA	0.463
GTAAACGA	0.485
AAGGTGTA	-0.0872
TAAACGAA	0.488
TACCACGA	0.0887
AATAGTTG	-0.116
ATCGTATC	0.418
ATTCATAC	0.161
ACAATCCT	-0.0917
CGCGTTCA	0.185
AGGGAACG	0.465
AGTCGAAC	0.0504

Sequence	PBM E-score
AGGCCCCA	-0.182
GACCGCGC	0.0551
ACGCGGTG	-0.00032
CAAAAGGG	-0.181
CCCGTACG	0.402
TACCGCAA	0.0649
GACGATCA	-0.0466
GAAAACGA	0.306
CCGTATTA	0.316
GTAAACCA	0.0466
CATCAGAG	-0.126
GATTCGCA	0.227
ATTGTACG	0.431
GGGGCAGA	-0.0715
CCGTATAC	0.456
GCGTTTAC	0.227
GGATACTA	-0.144
CCTTGAAA	-0.0768
CGTATGTC	0.342
TGCGTAAA	0.228
AATCGTAA	0.333
GACGATAC	0.127
ACGACCAC	0.35
CGGTACCA	-0.0083
GAACGATC	0.432

Sequence	PBM E-score
CCGAACCA	-0.0831
AGCTACGG	0.112
CGGCACTA	-0.0606
ACGAGGAA	0.375
AAGTACGT	0.171
AAAAATGA	-0.0643
GATCGTAA	0.387
TCGCACGA	0.183
CATCAATG	-0.153
GTCGCTAA	0.289
GGTGGAAC	0.236
ATTCTCAG	-0.308
AGAACCCC	-0.179
ACGAGCAT	0.365
GCGTACCC	0.229
AGGTATAA	0.211
ATCTCGAG	-0.0735
CGTAGTAG	0.109
AACAGGTA	-0.0274
AGTCTACC	-0.156
GGACGATA	-0.213
GAACGAGA	0.464
